Assay outcomes deposited in PubChem BioAssay by Johns Hopkins Ion Channel Center.
Sampled rows, rich in hits. Any-hit rate of the full collection: about 1.6%.
KCNQ2 pot: potentiators of rat KCNQ2 potassium channel | AID 2239 | B-score at 10 µM | CHO-K1 KCNQ2, FluxOR thallium flux fluorescence; stronger effect = higher value | O88943 | hit rate 0.54% among 310,000;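 active = fluorescence ratio B-score at least 3 SD of library B-scores, with initial fluorescence B-score within 3 of them, cut at about 5.3 in these data; same plate scores as AID 2156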;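 also: B-score of peak minus minimum over baseline fluorescence ratio after K+ and Tl+ stimulus; positive B-score means potentiation of KCNQ2 with more thallium influx and brighter signal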
Target sequence (O88943 whole entry, looked up): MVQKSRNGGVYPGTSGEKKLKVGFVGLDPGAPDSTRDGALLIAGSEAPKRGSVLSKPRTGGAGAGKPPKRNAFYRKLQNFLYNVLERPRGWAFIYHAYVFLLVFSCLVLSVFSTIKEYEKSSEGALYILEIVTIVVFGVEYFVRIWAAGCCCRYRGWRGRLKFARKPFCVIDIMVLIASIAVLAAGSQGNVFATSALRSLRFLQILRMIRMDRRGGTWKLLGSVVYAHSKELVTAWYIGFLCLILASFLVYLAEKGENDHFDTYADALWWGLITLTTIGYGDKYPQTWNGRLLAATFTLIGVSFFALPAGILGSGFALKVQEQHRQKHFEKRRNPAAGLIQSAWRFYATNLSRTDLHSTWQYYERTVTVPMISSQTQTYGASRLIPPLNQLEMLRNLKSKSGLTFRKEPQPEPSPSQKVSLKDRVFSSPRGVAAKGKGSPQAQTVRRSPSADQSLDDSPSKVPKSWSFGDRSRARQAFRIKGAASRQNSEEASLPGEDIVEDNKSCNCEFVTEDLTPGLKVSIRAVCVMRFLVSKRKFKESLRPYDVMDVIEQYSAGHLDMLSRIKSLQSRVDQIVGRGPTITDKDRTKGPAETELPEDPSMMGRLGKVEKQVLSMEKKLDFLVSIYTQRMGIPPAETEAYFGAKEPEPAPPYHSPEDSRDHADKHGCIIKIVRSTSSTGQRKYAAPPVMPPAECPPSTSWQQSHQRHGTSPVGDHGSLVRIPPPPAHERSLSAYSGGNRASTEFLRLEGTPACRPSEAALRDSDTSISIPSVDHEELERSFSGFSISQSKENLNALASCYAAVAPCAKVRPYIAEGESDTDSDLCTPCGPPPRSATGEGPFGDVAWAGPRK
KCNQ2 inh: KCNQ2 (rat) channel inhibition; O88943; CHO-K1 KCNQ2, FluxOR thallium flux, 20 min; stronger effect = lower value; B-score at 10 µM; hit rate 1.1% among 310,000; AID 2156;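 active = fluorescence ratio B-score at most minus 3 library SDs, with starting brightness B-score within 2 library SDs, cut at about -5.5 in these data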
Numbers without * were called inactive; i = inactive; x = no result shown.

SMILES | KCNQ2 pot | KCNQ2 inh
Cc1ccc(C(=O)Nc2ccnc(-c3ccncc3)n2)cc1 | 2.4 | i
O=C(CN(Cc1ccccc1Cl)C(=O)c1csnn1)NC1CCCC1 | 1.3 | i
NNC(=S)NC1CCCCCCCCCCC1 | -6.9 | -6.9*
Cc1cc(C)c2nc(-c3cccnc3)cc(C(=O)NC(C)c3cnn(C)c3C)c2c1 (centres undefined) | -8 | -8*
COc1ccc(NC(=O)c2cc(OC)c(OC)c(OC)c2Br)cc1OC | 2.7 | i
CCCc1ccc(OCc2ccc(C(=O)O)o2)c(OC)c1 | 0.16 | i
CC(C)=N/N=C1/NC(=O)C(CC(=O)Nc2cc(Cl)ccc2C)S1 (centres undefined) | 5.8* | i
Cc1cc(C(=O)CSc2n[nH]c(N)n2)c(C)n1-c1ccc2c(c1)OCO2 | 0.2 | i
Clc1ccccc1-c1nnc2n1CCCCC2 | 0.99 | i
CCN1CCN(c2ncnc3sc(C)c(-c4ccccc4)c23)CC1 | x | i
COc1ccc2c(c1)C(C)CC(C)(C)N2C(=O)CSc1nc2ccccc2s1 (centres undefined) | -7.5 | -7.5*
CCO[C@@H]1OC(C(=O)O)=C[C@H](c2ccc(C(F)(F)F)cc2)[C@H]1CCCO | x | i
Cc1sc2nc(CSC(C)C(=O)Nc3cc(S(C)(=O)=O)ccc3Cl)[nH]c(=O)c2c1C (centres undefined) | x | i
CC(=O)c1ccc(N2C(=NC(=O)C3CCCCC3)SC3CS(=O)(=O)CC32)cc1 (centres undefined) | x | i
O=C(N/C(=C\c1ccco1)C(=O)N1CCOCC1)c1ccc([N+](=O)[O-])cc1 | 0.26 | i
CCC(C)(C)n1nnnc1C(c1cccc(C#N)c1)N1CCN(c2cc(C)ccc2C)CC1 (centres undefined) | -5.8 | -5.8*
Cn1c(CN2CCN(c3ccc(Cl)cc3)CC2)nc2ccccc21 | 0.08 | i
CCOC(=O)c1c(C)[nH]c(C(=O)CC(=O)OC)c1C | 0.96 | i
CC(C)CCNC(=S)Nc1ccc(Br)cc1 | 5.3* | i
CCN(CC(=O)Nc1ccc(C)c(F)c1)CC(=O)NC(C)(C)C | x | i
Cc1ccc(-c2ccc(C(=O)O)[nH]2)cc1 | x | i
O=[N+]([O-])c1cc(F)c2cccnc2c1O | 3.6 | i
CCOC(=O)c1cc(C(C)(C)C)oc1CNC(=O)c1c(C)oc2c1CCCC2 | -6.1 | -6.1*
CCOC(=O)C1=C(COC(=O)CCNS(=O)(=O)c2ccc(NC(C)=O)cc2)NC(=O)NC1C (centres undefined) | x | i
CCOc1ccc(OCCOC(=O)CNC(=O)c2ccc(Cl)cc2Cl)cc1 | x | i
SMILES | KCNQ2 pot | KCNQ2 inh
O=C(CSc1n[nH]c(-c2ccccc2)n1)NCc1cccc(C(=O)O)c1 | x | i
COc1cccc(N2CCN(S(=O)(=O)c3ccc(-c4cnc(C5CC5)o4)cc3)CC2)c1 | 0.13 | i
COc1ccc(C2CC(=O)C(C(c3ccc(O)cc3)C3C(=O)CC(c4ccc(OC)cc4)CC3=O)C(=O)C2)cc1 (centres undefined) | x | i
O=C(NNC(=O)c1cccs1)c1ccc(Cl)nc1 | 1.2 | i
CC(C)Oc1cccc(C(=O)Nc2ccccc2N2CCOCC2)c1 | x | i
CC(=O)N1CCN(c2cc(N3CCc4ccccc4C3)c(F)cc2[N+](=O)[O-])CC1 | -5.6 | -5.6*
Cc1cc(C)n2nc(NCc3cccc(Br)c3)nc2n1 | -6.7 | -6.7*
CN(Cc1ccccc1)C(=O)c1ccco1 | 0.04 | i
Cc1cc(C)c(S(=O)(=O)/N=C2\C=C(NS(=O)(=O)c3ccccc3)C(=O)c3ccccc32)c(C)c1 | -5.7 | -5.7*
COCC(=O)N1CCC(Oc2ccc(C(=O)NC(C)c3csc(C)n3)cc2)CC1 (centres undefined) | 0.44 | i
Cc1ccc(C2OC3=C(C(=O)CC(C)(C)C3)C(N)=C2C#N)o1 (centres undefined) | 5.3* | i
O=C(Nc1ccccc1)N1CCc2c([nH]c3ccccc23)C1C(F)(F)F (centres undefined) | x | i
COc1ccc(/C=C2/S/C(=N/S(=O)(=O)Cc3ccccc3)NC2=O)cc1OC | 0.02 | i
CSCC[C@H](NC(=O)[C@H](Cc1ccccc1)n1c(=O)[nH]c2ccccc2c1=O)C(=O)N1CCC[C@H]1C(=O)O | 1.6 | i
C[C@H](NC(=O)[C@@H]1Cc2ccccc2CN1)C(=O)NC1CCCC1 | x | i
Cc1ccc(-c2cc(C(F)F)n3ncc(C(=O)N4CCN(c5cccc(C)c5C)CC4)c3n2)cc1 | -6.4 | -6.4*
CCOC(=O)C1(Cc2ccccc2)CCCN(Cc2cccc(C(C)=O)c2)C1 (centres undefined) | -6 | -6*
COc1ccc(C2=NS(=O)(=O)N(C)C(C(=O)N3CCOCC3)=C2)cc1OC | 0.4 | i
COc1cc(NS(=O)(=O)c2ccc(NC(=S)Nc3ccccc3)cc2)nc(OC)n1 | x | i
Cc1ccc(C)c(-c2cc(C(=O)Nc3cccnc3)c3ccccc3n2)c1 | -6.3 | -6.3*
Oc1c(CN2CCCCC2)cc(Br)c2cccnc12 | 8.4* | i
CCC1(C)Cc2ccccc2-c2c1c(=O)n(Cc1ccccc1)c1nnnn21 (centres undefined) | -6.2 | -6.2*
Cc1cccc(NC(=O)Cn2ccn(-c3ccc4c(c3)OCCO4)c(=O)c2=O)c1 | 1.8 | i
Cc1cccc(-n2c(CNC(=O)c3ccc(S(=O)(=O)N(C)C)cc3)nnc2SCC(=O)Nc2ccc(F)cc2)c1 | 0.26 | i
COCCCN(C(=O)c1ccccc1)c1nc(-c2ccc(OC)cc2)cs1 | -5.9 | -5.9*
SMILES | KCNQ2 pot | KCNQ2 inh
O=C(NC(Cc1ccccc1)C(=O)N1CCCCCC1)c1ccccc1 (centres undefined) | x | i
Cc1cccc(OCc2n(CC(=O)OC3CC(C)CCC3C(C)C)c3ccccc3[n+]2C)c1 (centres undefined) | -6.3 | -6.3*
Cc1ccc(CNCC(O)(c2ccccc2)c2ccc(Cl)cc2)cc1 (centres undefined) | -6.4 | -6.4*
Cc1ccccc1CSCCNC(=O)CSCc1ccc([N+](=O)[O-])cc1 | -6.4 | -6.4*
CCCC[C@@H]1C[C@H]1[C@@H](NC(=O)c1cccs1)c1ccc(Cl)cc1 | -8 | -8*
Cc1n(C)c2cc(Cl)ccc2[n+]1Cc1ccccc1 | x | i
Cc1cnc(CN(C)Cc2c(C(=O)N3CCc4ccccc4C3)nc3ccc(Cl)cn23)[nH]1 | x | i
CC(C)N(C(=O)CSc1nnc(CSc2ncccn2)n1C)C(C)C | x | i
CN(C)c1ncc(C2=C(Cl)C(=O)C(N3CCCC3)=C(Cl)C2=O)s1 | -8.6 | -8.6*
CS(=O)(=O)c1ccc(C(=O)Nc2ccc(N3CCCCC3)cc2)c(Cl)c1 | 0.36 | i
CCOc1ccccc1NC(=O)NCc1ccccn1 | x | i
c1ccc(-c2nc3ccccc3[nH]2)nc1 | x | i
CCOc1ccc(S(=O)(=O)Nc2ccc(C(=O)NCC(C)(C)N3CCOCC3)cc2)cc1 | x | i
O=C(Nc1cccc(-n2cccn2)c1)C1CCCN(Cc2cc3ccccc3[nH]2)C1 (centres undefined) | -8.2 | -8.2*
N#Cc1c(-c2ccc(C(F)(F)F)cc2)cc(-c2ccccc2)[nH]c1=S | 5.4* | i
Cc1ccc(S(=O)(=O)NCCC(=O)Nc2ccncc2)cc1C | 0.05 | i
COc1ccc(CCNC(=O)C2CC2)cc1OC | x | i
O=C(c1ccc(COCC(F)(F)F)o1)N1CCCC1 | x | i
CC(=O)c1ccc(-c2cccc(-c3nc4ccccn4c3NC3CCCCC3)c2)cc1 | -5.8 | -5.8*
O=C(O)c1ccccc1-c1ccccc1C(=O)NCc1cccc(C(F)(F)F)c1 | 0.26 | i
CCOc1ccc(C(=O)NCC(=O)N2CCC3CCCCC3C2)cc1OCC (centres undefined) | x | i
